# Assay outcomes: PubChem BioAssay, National Center for Advancing Translational Sciences (NCATS)
# This is a sample that favours compounds with a hit; in the whole collection about 2.2% have one here.
# aSyn yeast inh: inhibitors of alpha-synuclein toxicity in yeast; Yeast expressing alpha-synuclein, growth rescue, BacTiter-Glo, 24 h; Potency, µM (top dose mostly 46.1 µM), without a hit: top-dose growth rescue (activation), hits mostly activators; 0.14% of 370,000 active; note: % of control where 0% means no effect; nearly all actives have a fitted effect of over 65% in size
#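 Rescue of yeast growth: cells expressing toxic alpha-synuclein, induced in galactose at OD600 0.02, incubated with compound 24 h at 30 C. ATP luminescence quantified growth; inhibitors of toxicity appear as activators.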
# TDP43 rescue: inhibitors of TDP-43 toxicity in yeast. TDP-43 expressing yeast growth rescue, BacTiter-Glo, 24 h. Potency, µM (series often up to 46.1 µM), for the others: at the top dose growth rescue (activation), actives largely listed as activators. 1.8% of 410,000 active. AID 652104; note: % of control where 0% means no effect; nearly all actives have a fitted effect of over 50% in size
#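 Readout is BacTiter-Glo luminescence of cell growth, so inhibitors register as activators. TDP-43-expressing yeast at OD600=0.02 in galactose medium, after raffinose pregrowth to mid-log, were incubated with compound for 24 hr at 30 deg C.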
# Abeta rescue: restores growth of yeast expressing A-beta42 peptide | yeast expressing A-beta42, growth rescue, OD600, 48 h; response scale: 0% DMSO, 100% iron-clioquinol control | Potency, µM (titrated, usually from 46.1 µM), hits mostly activators | 0.063% of 410,000 active; note: nearly all actives have a fitted effect of over 55% in size
#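 Yeast A-beta toxicity model in growth medium with pinned compounds, 48 h at 30 C; growth read as absorbance at 600 nm. Normalized to FeCl3/clioquinol equimolar mix (positive) and DMSO (negative).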
# FUS suppressor: suppressors of FUS proteinopathy in yeast. S. cerevisiae FUS-expressing, growth rescue, OD600, 24 h. Potency, µM (doses to about 76.6 µM), actives largely listed as activators. 0.24% of 390,000 active;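 note: plate controls were DMSO vehicle for no effect and reference control for full effect; nearly all actives have a fitted effect of over 55% in size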
#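 Cultures pregrown in 2.5% raffinose medium are shifted to minimal medium containing 2% galactose to express toxic FUS. Compounds are tested at several concentrations. After 24hr at 30C, growth is quantified at 600 nm absorbance.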
# Mito fusion yeast: blocks mitochondrial division or promotes mitochondrial fusion; Potency, µM (series often up to 46.1 µM), for the others: top-dose growth rescue (activation), most hits filed as activators; S. cerevisiae fusion-defective mutant growth rescue, CellTiterGlo 48 h; 0.23% of 320,000 active; AID 485298; note: % of control where 0% means no effect; nearly all actives have a fitted effect of over 45% in size
#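 Luminescent cell viability in 1536-well qHTS format served as the measure of rescued growth in ts fusion-mutant S. cerevisiae cultured on non-fermentable YPEG for 48 hours at 37C.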
# Numbers without * were called inactive; i = inactive; ? = inconclusive; nt = no result given; [ ] = another dose, or the depositor's remark. Calls come from the whole dose curve; as a rule, active = well fitted curve in the direction sought with a large enough effect; inconclusive = small, poorly fitted or top-dose-only effect, or another doubt; inactive = no such curve, though single readings can be large; an effect the other way counts as inactive or inconclusive. Potency is the fitted concentration of half-maximal effect.
SMILES,aSyn yeast inh,TDP43 rescue,Abeta rescue,FUS suppressor,Mito fusion yeast
COc1ccc(OC)c(C2Nc3c(C)cc(C)cc3-c3cc(C)nn32)c1 (stereo not drawn),nt,?,i,i,nt
O=c1c2oc3ccccc3c2n(Cc2ccccc2Cl)c(=O)n1Cc1ccc2c(c1)OCO2,nt,3.3%,i,i,nt
Cn1c(-c2ccccc2F)cc2onc(-c3ccccc3)c2c1=O,-12.1%,20µM*,i,i,?
CC(C)n1ncc2c(C(=O)NCCc3ccc(F)cc3)cc(C3CC3)nc21,0.4%,-13.8%,i,i,10.9%
C=CCN1C(=O)/C(=C/c2ccc(OCC(=O)O)cc2)S/C1=N/c1nccs1,3.2%,21.5%,i,i,2.4%
C/C=C/C=C/C(=O)OC(C)C(=O)Nc1cc([N+](=O)[O-])ccc1OC (stereo not drawn),-0.6%,12.6µM*,i,i,7.1%
COc1ccc2[nH]cc(C(=O)CNc3nccs3)c2c1,3.1%,nt,nt,nt,nt
O=C(Nc1c(C(=O)N2CCN(c3ccc(F)cc3)CC2)oc2ccccc12)c1c(F)cccc1F,26.1%,23.8%,i,?,nt
CCOC(=O)c1cc(-c2ccccc2C)n(CC2CC(c3cccc([N+](=O)[O-])c3)=NO2)n1 (stereo not drawn),6.8%,20µM*,i,i,?
O=C(O)C1C2CCC(CC2)C1C(=O)N1CCN(Cc2ccc(F)cc2)CC1 (stereo not drawn),5.4%,20µM*,i,i,-1.9%
COc1cc2ccccc2cc1C(=O)N1CCN(c2ccccc2O)CC1,0.5%,12.6µM*,i,?,7.5%
Cc1cccc(-n2c(C)cc(C(=O)C(=O)Nc3nncs3)c2C)c1,nt,?,i,i,nt
Clc1nc(Cl)nc(NCCC2=CCCCC2)n1,2.9%,10µM*,i,i,10.8%
COc1cccc(NC(=O)COc2cc(O)c3c(c2)OC(C)(C)CC3=O)c1,1.2%,17.8µM*,i,i,8.1%
Cc1ccc(CCNC(=O)CN(c2ccc(C(C)C)cc2)S(=O)(=O)c2c(C)nn(C)c2C)cc1,nt,13.4%,i,i,nt
Cc1cccc(C)c1NC(=S)NCCSc1ccc(Cl)cc1,5.7%,22.4µM*,i,i,5.1%
COc1ccc2c(c1)C1=NN(/C(C)=C/C(C)=O)C(c3cccc(F)c3)C1CC2 (stereo not drawn),5.3%,?,i,i,17.8µM*
O=C(NCC(c1ccco1)S(=O)(=O)c1cccs1)c1ccc(C(F)(F)F)cc1 (stereo not drawn),nt,0.0%[9.22 µM],i,i,nt
COc1ccc(/C=C/C(=O)Nc2nc3n(n2)C(c2ccc(F)cc2)C=C(c2ccccc2)N3)cc1 (stereo not drawn),nt,0.0%[9.22 µM],i,?,nt
Cc1cccc(N2CCN(C(=O)C3(S(=O)(=O)c4ccc(Cl)cc4)CC3)CC2)c1C,-0.2%,35.5µM*,i,?,-13.6%
C=Cc1ccc(Cn2ccn(-c3ccc(F)c(F)c3)c(=O)c2=O)cc1,nt,2.6%,i,i,nt
COc1ccc(NC(=O)Cn2c(=O)n(-c3ccc(Cl)cc3)c(=O)c3c(C)c(C(=O)N(C)C)sc32)cc1Cl,nt,3.5%,i,i,nt
Cc1sc2ccccc2[n+]1CCCCI,13.5%,nt,nt,nt,nt
COc1ccccc1C(=O)N1CCN(C(=O)c2oc3c(C)c(C)ccc3c2C)CC1,1.1%,31.6µM*,i,i,nt
S=C(NCCCCc1ccccc1)NCc1ccccc1,-0.1%,14.5%,15.8µM*,i,-5.9%
SMILES,aSyn yeast inh,TDP43 rescue,Abeta rescue,FUS suppressor,Mito fusion yeast
CCCCOc1ccc(C(=O)Nc2ccc3c(c2)CCCN3C(=O)c2cccs2)cc1,nt,6.6%[9.22 µM],i,?,nt
COc1ccccc1-c1nnc(SC/C(O)=C(\C#N)c2nc3ccccc3[nH]2)n1C1CCCCC1,2.2%,1.4%,i,28.2µM*,nt
C=CCN(C(=O)[C@@H](C)[C@@H](O)c1ccc(C(C)=O)cc1)c1ccccc1,nt,nt,nt,i,nt
CCC(=O)N1CCc2cc(Br)cc(S(=O)(=O)N3CCCC(C(=O)Nc4ccc(C)c(F)c4)C3)c21 (stereo not drawn),nt,-11.7%,i,i,nt
O=C(/C=C/c1ccc2c(c1)OCO2)c1ccc(O)cc1O,-27.8%,8.91µM*,i,i,nt
Cc1cccc(Nc2nc(-c3ccncc3)cs2)c1,11.2%,?,i,i,-1.1%
CN(C)c1ccc(N=Cc2ccncc2)cc1,0.1%,nt,nt,nt,nt
Cc1c(NC(=O)/C(C#N)=C/c2ccc(-c3ccc(Cl)cc3)o2)c(=O)n(-c2ccccc2)n1C,1.0%,31.6µM*,i,?,22.9%
COc1c(C)cc(Br)cc1C(=O)Nc1cccc(-c2nc3ncccc3o2)c1,0.9%,12.6µM*,i,i,18.8%
COc1ccc(N2CCN(C(=O)c3nc(SC)ncc3Cl)CC2)cc1,nt,20µM*,i,i,nt
CCN(CC)c1nc(NN)nc(Nc2ccc(C)c(Cl)c2)n1,-9.5%,12.6µM*,?,i,nt
COc1cc(NC(=O)CCc2nc3cccnc3n2Cc2cccs2)cc(OC)c1OC,nt,23.4%,i,i,nt
COc1nnc(-c2ccc(N3CCCCC3)c(NC(=O)c3ccccc3Cl)c2)c2ccccc12,nt,?,i,i,nt
Cc1ccc(S(=O)(=O)Nc2ccc3c(c2)C(=O)N([C@@H](C)CO)C[C@@H](C)[C@@H](CN(C)C(=O)NC2CCCCC2)OCCCC[C@H](C)O3)cc1,1.1%,-7.4%,i,i,nt
Cc1cc(Nc2cc(Cl)ccc2C)n2nc(Cc3ccccc3)nc2n1,nt,35.5µM*,i,i,nt
O=C(Nc1nc(-c2ccccn2)cs1)c1ccc2c(c1)OCCO2,?,?,12.6µM*,i,0.5%
FC(F)(F)c1ccc(-c2nnc(-c3cccnc3)o2)cc1,2.7%,12.6µM*,i,i,0.1%
Fc1ccc(CNC(=S)Nc2ccc(Cl)cc2)cc1,0.0%,?,i,i,-19.7%
Cc1ccc(N2CCN(C(=O)c3ccccc3F)CC2)c(C)c1,-20.1%,?,i,i,19.6%
CC(C)Oc1ccc(C(=O)/C(=C\c2cccs2)c2nc3ccccc3o2)cc1,0.3%,8.0%,i,i,10µM*
Cc1ccc(/C=C2\SC(N3CCCC3)=NC2=O)cc1,nt,nt,nt,nt,12.8%
Oc1ccc(Oc2ncc(Cl)cc2Cl)cc1,13.3%,8.91µM*,i,nt,9.8%
Cc1ccc(N2C(=O)c3ccc(N)cc3C2=O)cc1C,1.8%,11.2µM*,i,i,10.0%
